According to PubChem BioAssay (Tox21):
Records with an inconclusive call do not appear. Active and inactive are the calls of the source. Unless noted, calls follow the shape of the full dose curve.

Columns and labels:
[1] = molecular target: Thyrotropin receptor (Homo sapiens) (UniProt P16473); assay: qHTS assay to identify small molecule agonists of the thyroid stimulating hormone receptor (TSHR) signaling pathway (AID 1224843); also: nearly all actives have a fitted effect of over 45% in size
In short: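 Screening of the Tox21 10K collection used HEK293 cells engineered with TSHR at 800 cells per well. After a 30-min room-temperature compound exposure, HTRF cAMP reagents were added and fluorescence recorded 1 h later.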

[2] = qHTS assay to identify small molecule agonists of the hypoxia (HIF-1) signaling pathway - cell viability counter screen (AID 1224844); also: nearly all actives have a fitted effect of over 50% in size
In short: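 Cells (HRE-bla ME-180, 2,000 per well) sat 5 hrs at 37C, got compound for 17 hrs, were read for CCF4-AM FRET, and were finally lysed with CellTiter-Glo for a 30 min room-temperature luminescence read.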

[3] = qHTS assay to identify small molecule agonists of H2AX (AID 1224845; active = well fitted activation curve with a large enough effect in the signal ratio in the repeat runs, not every such curve was filed as active; the % refers to the signal ratio)
In short: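 Phospho-H2AX Ser139 measured by HTRF (ex 320 nm; em 665 and 620 nm) after 24 hr antibody incubation. Compounds, 15 concentrations, 0.76% DMSO, were applied to CHO-K1 cells for 3hr at 37C before lysis.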

[4] = qHTS assay to identify small molecule agonists of the hypoxia (HIF-1) signaling pathway (AID 1224846; active = well fitted activation curve with a large enough effect in the signal ratio in the repeat runs, not every such curve was filed as active; the % refers to the signal ratio)
In short: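 A low-serum medium (0.5% dialyzed FBS) holding 2,000 HRE-bla ME-180 cells per well is preincubated for 5 hrs, dosed with compounds by pintool, and kept a further 17 hrs at 37C, 5% CO2 before CCF4-AM FRET detection of beta-lactamase.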

[5] = qHTS assay to identify small molecule agonists of H2AX - cell viability counter screen (AID 1224847);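 also: wild-type CHO-K1 cells; top concentration of the series differs between compounds; nearly all actives have a fitted effect of over 30% in size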
In short: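 After overnight plating of 1000 CHO-K1 cells per well, a 15-concentration compound series was applied for 3 hr at 37C. Luminescence from CellTiter-Glo, read following 30 min at room temperature, reflected cell viability.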

[6] = qHTS assay to identify small molecule antagonists of the estrogen related receptor (ERR) signaling pathway from Tox21 library (AID 1224848; active = well fitted curve in the direction sought with a large enough effect in the repeat runs; an effect the other way counts as inactive or inconclusive; also: nearly all actives have a fitted effect of over 50% in size)
In short: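 Antagonist-mode screen of the Tox21 10K library in an NTP-provided ERR reporter cell line; 18 h compound exposure at 37 C, luminescence measured with ONE-Glo.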

[7] = qHTS assay to identify small molecule agonists of the estrogen related receptor (ERR) signaling pathway from Tox21 library (AID 1224849); conditions: ERR reporter cell line, ONE-Glo luciferase, 18 h; at 92.4 µM (top of the series) unless noted; also: nearly all actives have a fitted effect of over 15% in size
In short: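 Screening used an NTP-provided ERR luciferase cell line. Compounds in DMSO were added 6 h after seeding and left 18 h at 37 C before a 30 min ONE-Glo step and luminescence reading.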

[8] = qHTS RealTime-Glo MT Cell Viability Assay in HepG2 cells - 24 hour (AID 1224867; active = well fitted curve in the direction sought with a large enough effect in the repeat runs; an effect the other way counts as inactive or inconclusive; also: nearly all actives have a fitted effect of over 50% in size)
In short: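 Compound treatment began 5 h after plating HepG2 cells (600/well) with NanoLuc luciferase and prosubstrate. Plates stayed at 37 C for 40 h; luminescence was captured at six time points, 0 h through 40 h.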

[9] = qHTS RealTime-Glo MT Cell Viability Assay in HEK293 cells - 32 hour (AID 1224868; active = well fitted curve in the direction sought with a large enough effect in the repeat runs; an effect the other way counts as inactive or inconclusive; also: top concentration of the series differs between compounds; nearly all actives have a fitted effect of over 50% in size)
In short: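 Quantitative high-throughput screen of the Tox21 10K library in HEK293: cells and RealTime-Glo reagents plated together, compound added at 5 h, luminescence monitored through 40 h at 37 C.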

[10] = A CellTox Green Cytotoxicity Assay to monitor cytotoxicity in HEK293 cells - 0 hour (AID 1224869; active = well fitted curve in the direction sought with a large enough effect in the repeat runs; an effect the other way counts as inactive or inconclusive; also: nearly all actives have a fitted effect of over 50% in size)
In short: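 Fluorescence intensity, read at 0, 8, 16, 24, 32 and 40 h of compound treatment, reflected dye binding to DNA of dead HEK293 cells; compounds (23 nL, DMSO) were added 5 h after plating cells with reagent.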
% is scaled to controls: 0 for no effect and ±100 for the full control effect.

Thyrotropin receptor (Homo sapiens), sequence (P16473 whole entry, looked up): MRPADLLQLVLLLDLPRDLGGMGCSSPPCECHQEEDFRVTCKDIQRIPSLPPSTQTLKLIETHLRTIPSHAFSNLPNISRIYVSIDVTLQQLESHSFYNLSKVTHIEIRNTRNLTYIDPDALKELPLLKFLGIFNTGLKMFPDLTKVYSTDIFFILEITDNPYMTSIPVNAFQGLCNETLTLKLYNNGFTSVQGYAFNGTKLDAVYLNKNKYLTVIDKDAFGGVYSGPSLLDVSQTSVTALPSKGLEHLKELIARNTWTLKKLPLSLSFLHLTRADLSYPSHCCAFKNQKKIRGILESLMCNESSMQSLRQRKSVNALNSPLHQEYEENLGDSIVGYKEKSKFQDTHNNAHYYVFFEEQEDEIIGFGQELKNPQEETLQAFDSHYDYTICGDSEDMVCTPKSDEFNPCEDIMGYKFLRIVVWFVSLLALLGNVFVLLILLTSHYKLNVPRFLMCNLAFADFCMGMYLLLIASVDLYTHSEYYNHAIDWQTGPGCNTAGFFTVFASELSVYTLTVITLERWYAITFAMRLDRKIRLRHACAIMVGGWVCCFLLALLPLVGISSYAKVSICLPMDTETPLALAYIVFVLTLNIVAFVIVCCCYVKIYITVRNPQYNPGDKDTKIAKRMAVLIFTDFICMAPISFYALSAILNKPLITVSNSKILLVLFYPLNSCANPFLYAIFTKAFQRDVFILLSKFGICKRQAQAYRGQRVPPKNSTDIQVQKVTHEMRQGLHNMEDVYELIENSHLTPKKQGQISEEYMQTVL

CCC(=O)Nc1cccc(N)c1
inactive: outcome [1] | Potency [2] | outcome [3] | outcome [4] | Potency [5] | Potency [6] | activity change, positive = activation [7] -10.7% | outcome [8] | Potency [9] | Potency [10]

O=Cc1ccccc1[N+](=O)[O-]
inactive: outcome [1] | Potency [2] | outcome [3] | outcome [4] | Potency [5] | Potency [6] | activity change, positive = activation [7] 2.11% | outcome [8] | Potency [9] | Potency [10]

C=C(C)[C@@H]1CCC2=CC(=O)C[C@@H](C)[C@]2(C)C1
inactive: outcome [1] | Potency [2] | outcome [3] | outcome [4] | Potency [5] | Potency [6] | activity change, positive = activation [7] -3.73% | outcome [8] | Potency [9] | Potency [10]

CCO[Si](CCCN=C=O)(OCC)OCC
inactive: outcome [1] | Potency [2] | outcome [3] | outcome [4] | Potency [5] | Potency [6] | activity change, positive = activation [7] -6.45% | outcome [8] | Potency [9] | Potency [10]

CCC(=O)/C=C/c1ccc(OC)cc1
inactive: outcome [1] | Potency [2] | outcome [3] | outcome [4] | Potency [5] | Potency [6] | activity change, positive = activation [7] -2.91% | outcome [8] | Potency [9] | Potency [10]

CC(C)COC(=O)C(C)C
inactive: outcome [1] | Potency [2] | outcome [3] | outcome [4] | Potency [5] | Potency [6] | activity change, positive = activation [7] 8.11% | outcome [8] | Potency [9] | Potency [10]

CCCC=O
inactive: outcome [1] | Potency [2] | outcome [3] | outcome [4] | Potency [5] | Potency [6] | activity change, positive = activation [7] 0.262% | outcome [8] | Potency [9] | Potency [10]

Nc1ncnc2c1ncn2Cc1c(F)cccc1Cl
inactive: outcome [1] | Potency [2] | outcome [3] | outcome [4] | Potency [5] | Potency [6] | activity change, positive = activation [7] 0.331% [at 42.5 µM] | outcome [8] | Potency [9] | Potency [10]

c1ccc2cnncc2c1
inactive: outcome [1] | Potency [2] | outcome [3] | outcome [4] | Potency [5] | Potency [6] | activity change, positive = activation [7] -2.66% | outcome [8] | Potency [10]

Cc1ncc(CSSCc2cnc(C)c(O)c2CO)c(CO)c1O
inactive: outcome [1] | Potency [2] | outcome [3] | outcome [4] | Potency [5] | Potency [6] | activity change, positive = activation [7] 0.477% [at 42.5 µM] | outcome [8] | Potency [9] | Potency [10]

CC(C)CCCC(C)NCCC(C)C (centres undefined)
inactive: outcome [1] | Potency [2] | outcome [3] | outcome [4] | Potency [5] | Potency [6] | activity change, positive = activation [7] 1.21% [at 42.5 µM] | outcome [8] | Potency [9] | Potency [10]
